# HCV inhibitor: qHTS Assay for Inhibitors of Hepatitis C Virus (HCV) | AID 651820, 2012 | 3.4% of 340,000 active | Huh7.5.1 HCVcc-Cre infection, luciferase reporter, 44 h | Potency, µM (doses to about 41.8 µM), inactives show top-dose activity change, negative = inhibition, most hits filed as inhibitors; active means well fitted inhibition curve with a large enough effect; inconclusive means small, poorly fitted or top-dose-only effect, or another doubt; inactive means no such curve, though single readings can be large or run the other way; further: potency means the concentration at half of the fitted maximal effect
#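 Cells seeded at 1,000/well and cultured 4 h, then compounds added followed by HCVcc-Cre virus (~0.5 moi). After 44 h further culture, luciferase substrate was added, plates held 15 min at room temperature, and luminescence read for 15 sec.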
# HCMV antiviral: qHTS Assay for inhibitors of the human cytomegalovirus (HCMV); HFF cells, HCMV-luciferase reporter, 72 h; stronger effect = lower value; activity change, negative = inhibition, % at 57.5 µM; 4.5% of 410,000 active; in the data active means activity change below about -60%; inconclusive means no clear call, values can overlap the other calls; inactive means above about -39%
#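 Two-dose cell screen: HFF monolayers treated with compounds and infected with luciferase-expressing HCMV at 1 PFU/cell, 72 h at 37C, then lysed for luciferase measurement.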
# LASV entry inh: qHTS for Inhibitors of binding or entry into cells for Lassa Virus | Potency, µM (highest dose often 37.9 µM), for the others: top-dose activity change, negative = inhibition, actives largely listed as inhibitors | Lassa virus pseudotype entry inhibition, cell reporter | 1.2% of 300,000 active; calls by dose curve; tested in HEK293 cells; further: potency means the concentration at half of the fitted maximal effect; nearly all actives have a fitted effect of over 50% in size
# Marburg entry inh: qHTS for inhibitors of binding or entry into cells for Marburg Virus. Potency, µM (doses to about 37.8 µM), for inactives: at the top dose activity change, negative = inhibition, most hits filed as inhibitors. Marburg virus pseudotyped entry inhibition, cell reporter. 1.8% of 300,000 active. AID 540276, 2011; calls by dose curve; tested in HEK293 cells; further: potency means the concentration at half of the fitted maximal effect
# FMDV antiviral: High Throughput Screening for Foot and Mouth Disease Virus Antivirals; AID 1159524, 2015; Potency, µM (top dose mostly 57.9 µM), for inactives: top-dose activity change, negative = inhibition, actives largely listed as inhibitors; FMDV antiviral cell-based qHTS; 1.2% of 410,000 active; calls by dose curve; tested in HEK293T cells; further: read-out not given here; potency means the concentration at half of the fitted maximal effect; nearly all actives have a fitted effect of over 45% in size
# Starred values were filed as active, the others as inactive; ? = inconclusive; . = no result given; [ ] = dose if it differs, or a comment. Rows were chosen to be rich in hits. Some 7.9% of all compounds tested hit in one or more screens of this group. On the % scale 0 is the no-effect control and ±100 the full control effect.
SMILES,HCV inhibitor,HCMV antiviral,LASV entry inh,Marburg entry inh,FMDV antiviral
COc1ccc(-c2csc(C(O)c3ccc(F)cc3)n2)cc1 (configuration not stated),.,8,.,.,40%
CCOc1ccc(NC(=O)Cn2cc(C(=O)c3ccccc3)c(=O)c3cc4c(cc32)OCCO4)cc1,.,-104*,-10%[46.1 µM],?,?
CCOC(=O)c1sc(NC(C)=O)cc1C,-11%,5,.,.,1%
O=C1CC2(CCN(C(=O)c3cccc(Cl)c3)CC2)Oc2ccccc21,17%,-99*,12%[46.1 µM],16%,?
CNC(=O)C1(C)Cc2c(-c3ccc4c(c3)OCO4)ccnc2O1 (configuration not stated),.,2,.,.,-19%
COc1cnc(-c2ccccn2)nc1Sc1ccccc1,6.3µM*,-100*,-20%,?,0%
CN1C(=O)/C(=C/c2cccn2-c2ccc3ccccc3c2)C(=O)NC1=S,1%,-105*,?,?,28µM*
CCN(Cc1ccccc1)Cc1c(O)ccc2oc(C)c(C(=O)Nc3ccc(C)cc3C)c12,.,-12,?,?,?
CCCCNCC1C(Oc2ccc(Cl)cc2)C(=O)N1c1ccccc1C (configuration not stated),?,-79*,-20%,?,-23%
Cc1ccc(-n2nc3c(N4CCCC(C(=O)NCc5ccccc5C)C4)nnc(C)c3c2C)cc1 (configuration not stated),.,-64*,-3%[46.1 µM],.,11%
COc1ccc(CNc2ncnc3ccc(-c4ccccc4OC)cc23)c(OC)c1,.,.,.,.,-20%
CNc1c(NS(=O)(=O)c2ccc3c(c2)CCCC3)c(=O)oc2ccccc12,20%,-1,?,21%[46.1 µM],4%
CC(C)(C)c1ccc(C(=O)CCCN2CCC(OC(c3ccccc3)c3ccccc3)CC2)cc1,.,.,5.2µM*,?,.
CC(C)NC1(C#N)CCN(Cc2ccccc2)CC1,0%,8,-9%[46.1 µM],-3%[46.1 µM],-4%
Oc1ccc(Br)cc1/C=N/Nc1nc(N2CCCCC2)nc(N2CCOCC2)n1,?,?,-20%[46.1 µM],2.5µM*,-18%
COCCCn1c(=O)c2sccc2n2c(CCCC(=O)NCc3cccc(OC)c3)nnc12,9%,-26,-3%[46.1 µM],11%[46.1 µM],-7%
COc1cccc(N=Nc2ccc(O)c3ncccc23)c1,6.3µM*,-100*,?,?,-4%
COc1ccc(CN2C(=O)C(n3c(C)ccc3C)c3ccccc32)cc1 (configuration not stated),.,-7,.,.,.
COC(=O)c1c(C)oc(C)c1S(=O)(=O)NCc1cccs1,9%,-60*,.,.,78%
CCCC(=O)Nc1ccc2c(c1)nc(CN1CCN(C(=O)OCC)CC1)n2C(C)C,.,.,-25%[46.1 µM],?,-18%
CCOC(=O)N1CCC(NC(=O)CSCc2nc(-c3cccc(OC)c3)oc2C)CC1,?,-93*,-9%,?,?
CCOC(=O)c1cc2c(=O)n3ccccc3nc2n(C)c1=NC(=O)c1c(-c2c(F)cccc2Cl)noc1C,?,?,1%,?,-20%
COc1ccc(C(=O)c2c(N)sc3c2CCN(C(=O)OC(C)(C)C)C3)cc1,?,-84*,?,?,?
CC1CCN(S(=O)(=O)c2ccc3c(ccc(=O)n3CC(=O)NCc3ccccc3Cl)c2)CC1,.,30,-12%[46.1 µM],.,5%
O=C(Nc1ccc(S(=O)(=O)N2CCCC2)cc1)c1cncc(Br)c1,-15%,-26,.,.,?
SMILES,HCV inhibitor,HCMV antiviral,LASV entry inh,Marburg entry inh,FMDV antiviral
O=C(O)CC1CCCC(c2ccccc2)C1=O (configuration not stated),-12%,18,-11%,?,17%
O=C(c1ccc(S(=O)(=O)NCc2ccco2)cc1)N1CCN(Cc2ccccc2)CC1,?,-34,?,11%[46.1 µM],-16%
COC(=O)C1=C(C)N(Cc2ccccc2)C(=O)NC1c1ccccc1 (configuration not stated),.,.,-20%[14.3 µM],?,.
CCN(CC)CCNC(=O)c1ccc(NC(=O)c2ccc(S(=O)(=O)N3CCCCCC3)cc2)cc1,10µM*,-32,6%,?,9%
c1ccc2nc(OCCN3CC3)ccc2c1,?,-64*,?,?,23%
COc1ccc(Cc2nc3c([nH]2)c(=O)n(C)c(=O)n3C)cc1OC,-8%,50,11%[46.1 µM],?,-18%
O=C(CCn1c(=O)c2cccn2c2cccnc21)N1CCN(c2cccc(Cl)c2)CC1,11µM*,-2,?,?,?
C[C@@H](C(=O)Nc1ccc2c(c1)OCCO2)n1c(=O)[nH]c2ccccc2c1=O,15%,-70*,.,.,?
COc1cccc([C@H]2/C(=C(\O)c3cnn(-c4ccccc4)c3C)C(=O)C(=O)N2CCN(C)C)c1,.,.,.,0%,.
Cc1ccc(NC(=O)CSc2nn(-c3ccccc3)c(=S)s2)cc1S(=O)(=O)N(C)C,?,-78*,?,7.3µM*,?
COc1ccc(N(CC(=O)Nc2cccc(N(C)S(C)(=O)=O)c2)S(=O)(=O)c2ccccc2)cc1Cl,?,-15,-24%,?,-20%
Cc1cnccc1NC(=O)c1cccs1,-26%,-62*,3%,-1%,-12%
COc1cc(OC)c2nc(-c3cc4c(c(OC)c3)OCCN(C(=O)C(C)c3n[nH]c(=O)c5ccccc35)C4)cc(C)c2c1 (configuration not stated),.,.,.,.,-9%
CCN1CCN(c2ccc(S(=O)(=O)N3CCCCC3)cc2NC(=O)/C=C/c2ccc(Cl)cc2)CC1,32µM*,4,18µM*,?,-19%
O=C(NCc1ccc(Cl)cc1)c1cc2c(s1)CS(=O)(=O)C2,5%,?,.,.,-13%
C/C(N)=C(/C#N)C(=O)CSc1nc2cc(Cl)ccc2c(=O)n1-c1ccc(C)cc1,7.1µM*,?,-11%,3%,-17%
CCCNS(=O)(=O)c1ccc(CCC(=O)Nc2cc(Cl)ccc2Oc2ccccc2)cc1,10µM*,-2,?,?,?
CCOP(=O)(OCC)c1ccc2ccc3ccccc3c(=O)c2c1,.,1,.,.,-23%
COc1ccccc1C(=O)NCC(=O)N/N=C/c1cc(Br)ccc1OCc1ccccc1,10µM*,?,?,?,?
COc1ccc(OC)c(-c2csc(NC(=O)CSc3ccc(Br)cc3)n2)c1,?,-15,7.9µM*,-38%,0%

# Assay outcomes (PubChem BioAssay)
